Test results: ChEMBL document CHEMBL2218924, “A broad activity screen in support of a chemogenomic map for kinase signalling research and drug discovery” (Biochem J, 2013)

Assays:
[1] = target: T1, Casein kinase II (Homo sapiens) (UniProt P67870+P68400+P19784); conditions: at 1 µM
[2] = target: T1, Casein kinase II (Homo sapiens); conditions: at 10 µM
[3] = target: Casein kinase II subunit alpha' (Homo sapiens) (UniProt P19784); conditions: at 1 µM
[4] = target: Casein kinase II subunit alpha' (Homo sapiens) (UniProt P19784); conditions: at 10 µM
[5] = target: Dual specificity protein kinase CLK2 (Homo sapiens) (UniProt P49760); conditions: at 1 µM
Dual specificity protein kinase CLK2 (Homo sapiens), sequence (P49760 whole entry, looked up): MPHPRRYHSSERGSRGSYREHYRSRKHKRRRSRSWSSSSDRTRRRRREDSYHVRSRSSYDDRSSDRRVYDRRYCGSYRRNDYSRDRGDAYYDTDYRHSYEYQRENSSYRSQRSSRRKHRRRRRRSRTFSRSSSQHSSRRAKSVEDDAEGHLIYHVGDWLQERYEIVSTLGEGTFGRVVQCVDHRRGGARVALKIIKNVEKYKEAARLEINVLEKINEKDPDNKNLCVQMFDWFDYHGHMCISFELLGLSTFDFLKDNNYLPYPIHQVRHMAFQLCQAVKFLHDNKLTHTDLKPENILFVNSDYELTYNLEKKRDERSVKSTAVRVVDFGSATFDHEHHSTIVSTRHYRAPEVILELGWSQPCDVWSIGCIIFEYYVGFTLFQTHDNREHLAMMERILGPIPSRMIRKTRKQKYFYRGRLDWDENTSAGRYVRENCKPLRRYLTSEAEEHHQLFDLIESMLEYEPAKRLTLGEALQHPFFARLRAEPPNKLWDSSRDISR

[6] = target: Dual specificity protein kinase CLK2 (Homo sapiens) (UniProt P49760); conditions: at 10 µM
[7] = target: Dual specificity protein kinase CLK3 (Homo sapiens) (UniProt P49761); conditions: at 10 µM
Dual specificity protein kinase CLK3 (Homo sapiens), sequence (P49761 whole entry, looked up): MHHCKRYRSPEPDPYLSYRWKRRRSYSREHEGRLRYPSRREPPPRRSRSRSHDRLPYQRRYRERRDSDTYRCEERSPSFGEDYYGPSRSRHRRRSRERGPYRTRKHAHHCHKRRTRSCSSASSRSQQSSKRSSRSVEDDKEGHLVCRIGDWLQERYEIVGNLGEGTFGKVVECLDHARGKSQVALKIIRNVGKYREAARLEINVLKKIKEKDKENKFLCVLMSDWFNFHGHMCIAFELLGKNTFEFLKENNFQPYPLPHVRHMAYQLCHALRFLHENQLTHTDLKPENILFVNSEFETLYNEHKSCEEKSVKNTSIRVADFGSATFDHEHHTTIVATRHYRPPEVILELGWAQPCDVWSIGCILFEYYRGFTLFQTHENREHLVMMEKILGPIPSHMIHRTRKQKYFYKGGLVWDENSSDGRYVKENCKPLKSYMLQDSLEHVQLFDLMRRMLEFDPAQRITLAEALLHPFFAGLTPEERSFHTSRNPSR

[8] = target: Tyrosine-protein kinase CSK (Homo sapiens) (UniProt P41240); conditions: at 1 µM
Tyrosine-protein kinase CSK (Homo sapiens), sequence (P41240 2-450 limits assumed): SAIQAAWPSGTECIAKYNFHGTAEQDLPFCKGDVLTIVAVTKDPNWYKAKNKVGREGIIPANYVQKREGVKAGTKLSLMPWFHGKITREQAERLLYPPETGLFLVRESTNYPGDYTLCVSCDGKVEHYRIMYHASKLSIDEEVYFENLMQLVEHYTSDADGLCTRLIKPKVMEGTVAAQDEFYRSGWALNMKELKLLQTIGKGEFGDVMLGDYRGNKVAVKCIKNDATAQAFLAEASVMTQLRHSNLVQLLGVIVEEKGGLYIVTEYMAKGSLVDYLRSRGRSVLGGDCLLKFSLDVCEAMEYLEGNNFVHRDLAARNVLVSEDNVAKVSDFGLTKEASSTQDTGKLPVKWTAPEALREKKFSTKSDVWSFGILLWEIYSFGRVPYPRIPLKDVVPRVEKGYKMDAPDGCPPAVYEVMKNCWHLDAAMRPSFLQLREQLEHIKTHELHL

[9] = target: Tyrosine-protein kinase CSK (Homo sapiens) (UniProt P41240); conditions: at 10 µM
[10] = target: Dual specificity protein kinase CLK3 (Homo sapiens) (UniProt P49761); conditions: at 1 µM

Casein kinase II subunit alpha' (Homo sapiens), sequence (P19784 whole entry, looked up): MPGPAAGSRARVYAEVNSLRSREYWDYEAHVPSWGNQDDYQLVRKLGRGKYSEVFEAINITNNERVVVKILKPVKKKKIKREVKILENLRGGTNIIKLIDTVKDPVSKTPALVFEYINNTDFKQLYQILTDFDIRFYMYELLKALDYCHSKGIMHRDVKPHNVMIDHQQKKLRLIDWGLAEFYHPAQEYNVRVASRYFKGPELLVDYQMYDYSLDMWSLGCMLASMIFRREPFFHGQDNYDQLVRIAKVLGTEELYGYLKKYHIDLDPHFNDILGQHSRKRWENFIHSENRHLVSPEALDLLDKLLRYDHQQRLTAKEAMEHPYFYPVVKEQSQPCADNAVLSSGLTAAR
T1 sequence (P19784 whole entry, looked up): as above
T1 sequence (P67870 whole entry, looked up): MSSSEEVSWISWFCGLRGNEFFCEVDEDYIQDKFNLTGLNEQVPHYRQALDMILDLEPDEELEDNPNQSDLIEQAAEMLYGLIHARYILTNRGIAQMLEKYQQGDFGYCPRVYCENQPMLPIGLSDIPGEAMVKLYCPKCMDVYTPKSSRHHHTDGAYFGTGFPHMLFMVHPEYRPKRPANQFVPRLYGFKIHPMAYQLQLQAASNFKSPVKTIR
T1 sequence (P68400 whole entry, looked up): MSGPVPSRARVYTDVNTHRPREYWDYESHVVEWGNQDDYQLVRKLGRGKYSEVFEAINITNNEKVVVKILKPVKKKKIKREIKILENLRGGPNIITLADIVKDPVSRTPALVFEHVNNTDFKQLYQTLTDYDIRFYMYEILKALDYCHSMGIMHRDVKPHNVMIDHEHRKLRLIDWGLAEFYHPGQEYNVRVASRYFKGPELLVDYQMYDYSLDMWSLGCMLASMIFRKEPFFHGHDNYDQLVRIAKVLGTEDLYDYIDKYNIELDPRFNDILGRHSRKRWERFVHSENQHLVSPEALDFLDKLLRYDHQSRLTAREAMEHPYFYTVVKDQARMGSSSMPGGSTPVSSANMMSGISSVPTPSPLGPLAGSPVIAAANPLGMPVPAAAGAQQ

SMILES | residual activity [1] [%] | residual activity [2] [%] | residual activity [3] [%] | residual activity [4] [%] | residual activity [5] [%] | residual activity [6] [%] | residual activity [7] [%] | residual activity [8] [%] | residual activity [9] [%] | residual activity [10] [%]
O=c1[nH]c2ccccc2n1C1CCN(Cc2ccc(-c3nc4cc5[nH]cnc5cc4nc3-c3ccccc3)cc2)CC1 | 89 | 101 | 113 | 95 | 98 | 76 | 76 | 112 | 89 | 
CC(C)(C)c1cc(C=C(C#N)C#N)cc(Br)c1O | 113 | 114 | 121 | 113 | 99 | 103 | 108 | 103 | 105 | 100
O=[N+]([O-])/C=C/c1ccc2c(c1)OCO2 | 105 | 126 | 134 | 102 | 121 | 101 |  | 112 | 100 | 91
CC(C)[C@H](CO)Nc1nc(Nc2cccc(Cl)c2)c2ncn(C(C)C)c2n1 | 99 | 96 |  |  | 8 | 1 | 11 |  | 65 | 55
N/C(=N\[N+](=O)[O-])N/N=C\c1ccc(-c2cccc([N+](=O)[O-])c2)o1 | 97 | 89 |  |  |  |  | 86 | 122 | 100 | 93
COc1ccc2c(c[n+](C)c3c4cc5c(cc4ccc23)OCO5)c1OC | 92 | 110 | 126 |  | 120 | 93 | 80 |  | 95 | 74
C[S+]([O-])c1ccc(-c2nc(-c3ccc(F)cc3)c(-c3ccncc3)[nH]2)cc1 (stereo not given) | 100 | 104 | 122 | 105 | 114 | 94 | 98 | 103 | 98 | 98
O=C1c2ccccc2-c2nc3nnnn3nc21 |  |  | 129 | 77 | 115 | 107 | 119 | 123 | 115 | 83
CN[C@@H]1C[C@H]2O[C@@](C)([C@@H]1OC)n1c3ccccc3c3c4c(c5c6ccccc6n2c5c31)C(=O)NC4 | 81 | 85 | 83 | 85 |  |  |  |  |  | 
O=C1Nc2ccc3ncsc3c2/C1=C/c1c[nH]cn1 | 30 | 1 | 12 | -1 | 8 | 3 | 3 | 104 | 96 | 38
CCc1nc(-c2ccc(OC)cc2)[nH]c1-c1ccncc1 |  |  | 121 | 100 | 101 | 74 |  | 123 | 102 | 
COc1cc2ncnc(Nc3ccc(OCc4ccccc4)cc3)c2cc1OC | 92 | 116 | 121 | 99 | 117 | 93 | 87 | 84 | 62 | 82
COC(=O)[C@@]1(O)C[C@H]2O[C@]1(C)n1c3ccccc3c3c4c(c5c6ccccc6n2c5c31)C(=O)NC4 | 93 | 82 | 108 | 90 | 1 | 4 | 33 | 71 | 18 | 72
COc1ccc2c(c1)/C(=C/c1cnc[nH]1)C(=O)N2 |  |  |  | 32 | 50 | 10 |  |  |  | 
CCn1cnc2c(Nc3cccc(Cl)c3)nc(N[C@@H]3CCCC[C@@H]3N)nc21 | 91 | 57 |  |  | 10 | 4 | 30 |  | 69 | 76
O=C1NC(=O)c2c1c1c3ccccc3n3c1c1c2c2ccccc2n1C1CCC3O1 |  |  | 63 | 49 | 100 | 92 | 85 |  |  | 95
COc1cc(OC)c(/C=C2\C(=O)Nc3ccccc32)c(OC)c1 | 88 | 91 | 94 | 90 |  |  | 81 |  | 99 | 83
c1cc(-c2cnn3cc(-c4ccc(OCCN5CCCCC5)cc4)cnc23)ccn1 | 82 | 27 | 26 | 1 | 26 | 3 | 23 | 100 | 64 | 62
